# The supplement of paper PMC12669032
# Values without a mark were called inactive.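 Rule for the calls: active = AUC reduced over 20% with Padj below 0.05 in at least 2 of 3 replicates; inactive = otherwise.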
# System: Bacteroides uniformis
# Assay: growth AUC relative to DMSO control (median of replicates) (fraction); higher = more growth (less inhibition), active = hit call of the paper
# Settings: 20 µM; 24 h
# Procedure, shortened: (§1)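 OD600 was recorded every hour for 24 h in anaerobic monocultures of gut bacteria kept at 37 °C in mGAM, seeded at OD600 0.05 and given 20 µM compound in 1% DMSO. The area under each growth curve was scaled to the plate median of solvent-only wells, or to row and column medians for the industrial chemical plate. Before this step, the minimum OD was set to 0. Reported values are medians of three biological replicates run on separate days.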
row,SMILES,growth AUC
1,CCOP(=S)(OCC)Oc1nc(Cl)n(C(C)C)n1,0.972
2,CCCCN(CC)C(=O)SCCC,0.976
3,c1coc(-c2nc3ccccc3[nH]2)c1,0.968
4,CC(C)Nc1nc(Cl)nc(NC(C)C)n1,1.02
5,CN=C=S,1
6,Clc1ccc(Cl)c(Cl)c1,0.953
7,O=C1C2(Cl)C3(Cl)C4(Cl)C(Cl)(Cl)C5(Cl)C3(Cl)C1(Cl)C5(Cl)C24Cl (configuration not stated),0.0112 (active)
8,Nc1ccncc1,0.987
9,O=C(O)c1cc(Cl)ccc1Cl,1.03

# System: Bifidobacterium longum subsp. longum
# Assay: as above
# Settings: 20 µM; 24 h
# Procedure, shortened: as §1
row,SMILES,growth AUC
1,CCS(=O)(=O)c1nc2ccccn2c1S(=O)(=O)NC(=O)Nc1nc(OC)cc(OC)n1,0.928
2,C[Si](Cn1cncn1)(c1ccc(F)cc1)c1ccc(F)cc1,0.923
3,CCSC(=O)N1CCCCCC1,0.992
4,O=[N+]([O-])c1ccc(Oc2ccc(C(F)(F)F)cc2[N+](=O)[O-])cc1,0.936
5,CC#Cc1cc(C)nc(Nc2ccccc2)n1,0.978
6,COP(=O)(OC)OC1=C(Cl)C2C=CCC12 (configuration not stated),1.01
7,CCC(C)[C@H]1O[C@]2(C=C[C@@H]1C)C[C@@H]1C[C@@H](C/C=C(\C)[C@@H](O[C@H]3C[C@H](OC)[C@@H](O[C@H]4C[C@H](OC)[C@@H](O)[C@H](C)O4)[C@H](C)O3)[C@@H](C)/C=C/C=C3\CO[C@@H]4[C@H](O)C(C)=C[C@@H](C(=O)O1)[C@]34O)O2.CO[C@H]1C[C@H](O[C@H]2[C@H](C)O[C@@H](O[C@@H]3/C(C)=C/C[C@@H]4C[C@@H](C[C@]5(C=C[C@H](C)[C@@H](C(C)C)O5)O4)OC(=O)[C@@H]4C=C(C)[C@@H](O)[C@H]5OC/C(=C\C=C\[C@@H]3C)[C@]54O)C[C@@H]2OC)O[C@@H](C)[C@@H]1O (some centres not stated),0.919
8,C[C@@H](Oc1ccc(Oc2nc3ccc(Cl)cc3o2)cc1)C(=O)O,1.16
9,N#Cc1cc(I)c(O)c(I)c1,0.941
10,CCc1cnc(C2=NC(C)(C(C)C)C(=O)N2)c(C(=O)O)c1 (configuration not stated),0.937
11,CON(C)C(=O)Nc1ccc(Cl)cc1,1.12
12,COCC(=O)N(c1c(C)cccc1C)C(C)C(=O)OC (configuration not stated),1.1
13,O=C1C[C@@H]2OCC=C3CN4CC[C@]56c7ccccc7N1[C@H]5[C@H]2[C@H]3C[C@H]46,1.09
14,CC(C)=CC1C(C(=O)OCN2C(=O)C3=C(CCCC3)C2=O)C1(C)C (configuration not stated),0.741
15,CCOP(=O)(SC(C)CC)SC(C)CC (configuration not stated),0.97
16,Oc1ccc(Cl)c(Cl)c1Cl,0.969
17,CSc1nnc(C(C)(C)C)c(=O)n1N,1.09

row,SMILES,growth AUC
1,Oc1c(Cl)ccc(Cl)c1Cl,1.02
2,CCC1COC(Cn2cncn2)(c2ccc(Cl)cc2Cl)O1 (configuration not stated),0.976
3,O=[N+]([O-])/N=C1\NCCN1Cc1ccc(Cl)nc1,0.963
4,CCCCCCCCCCCCCN1CC(C)OC(C)C1 (configuration not stated),0.908
5,O=[N+]([O-])c1ccc(Oc2ccc(Cl)cc2Cl)cc1,0.972
6,COc1cc(OC)nc(NC(=O)NS(=O)(=O)c2cc(NC=O)ccc2C(=O)N(C)C)n1,1.03
7,C[N+](C)(C)CCCl.[Cl-],0.997
8,O=c1ccc(=O)[nH][nH]1,1.62
9,CCC(C)(c1ccc(O)cc1)c1ccc(O)cc1,1.02
10,Cc1cc(C(F)(C(F)(F)F)C(F)(F)F)ccc1NC(=O)c1cccc(I)c1C(=O)NC(C)(C)CS(C)(=O)=O,1.06
11,CN(C)C(=O)Nc1ccc(Cl)cc1,0.99
12,O=C(O)C1(O)c2ccccc2-c2ccc(Cl)cc21 (configuration not stated),0.936
13,N#CCNC(=O)c1cnccc1C(F)(F)F,0.961
14,CCOP(=S)(OCC)Oc1nc(Cl)n(C(C)C)n1,0.964
15,CCCCN(CC)C(=O)SCCC,0.983
16,c1coc(-c2nc3ccccc3[nH]2)c1,1.04
